# The full list was thinned out, with hits kept by preference.
# Cruzain noTriton = qHTS Assay for Promiscuous and Specific Inhibitors of Cruzain (without detergent); Cruzipain (Trypanosoma cruzi), P25779; purified cruzain, Z-FR-AMC fluorescence, no detergent; Potency, µM, for the others: max response, negative = inhibition, usual class: inhibitors; 200,000 tested, 2.3% active; AID 1476, 2009;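 also: plate controls were enzyme without inhibitor for no effect and buffer without enzyme for full effect; nearly all actives have a fitted effect of over 40% in size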
# Target sequence (P25779 123-467 limits assumed): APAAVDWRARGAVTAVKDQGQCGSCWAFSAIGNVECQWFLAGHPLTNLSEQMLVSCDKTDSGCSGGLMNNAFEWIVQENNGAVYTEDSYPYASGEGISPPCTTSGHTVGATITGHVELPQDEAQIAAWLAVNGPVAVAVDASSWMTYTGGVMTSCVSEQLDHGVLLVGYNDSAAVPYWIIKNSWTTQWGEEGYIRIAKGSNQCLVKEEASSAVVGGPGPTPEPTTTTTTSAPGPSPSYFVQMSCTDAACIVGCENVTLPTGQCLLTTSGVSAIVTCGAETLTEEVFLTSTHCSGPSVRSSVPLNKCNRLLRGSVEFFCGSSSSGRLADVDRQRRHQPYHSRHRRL
#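 Purified cruzain at 1.5 nM, pre-incubated 15 min with compound at room temperature in 100 mM sodium acetate pH 5.5, 5 mM DTT, 0.00005% Triton X-100. Reaction started with 2 uM Z-FR-AMC; AMC fluorescence increase over 60 s gives rate.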
# NS1 inh = qHTS Assay for Inhibitors of Influenza NS1 Protein Function. Potency, µM (doses to about 46.1 µM), inactives show top-dose activity, positive = more growth. 270,000 tested, 0.4% active. AID 2326, 2010; calls by dose curve; also: actives are rising curves; nearly all actives have a fitted effect of over 50% in size
#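 OD600 was taken as the measure of yeast growth restored by compound in an NS1-expressing S. cerevisiae strain. Cells had been washed out of glucose medium and diluted 1:100 into galactose -URA medium, pH 6.0.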
# Cruzain Triton = qHTS Assay for Promiscuous and Specific Inhibitors of Cruzain (with detergent); purified cruzain, Z-FR-AMC fluorescence, 0.01% Triton; Potency, µM, inactives show max response, negative = inhibition, usual class: inhibitors; AID 1478, 2009; 200,000 tested, 0.43% active;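 also: plate controls were neutral wells for no effect and buffer without enzyme for full effect; nearly all actives have a fitted effect of over 40% in size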
#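 Compounds were screened in titration against cruzain (1.5 nM) with 0.01% Triton X-100 to counter colloidal aggregation. Activity was the AMC fluorescence increase over 60 s after adding 2 uM Z-FR-AMC at pH 5.5.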
# Starred values were filed as active, the others as inactive; ? = inconclusive; . = not tested or not shown. Unless noted, calls follow the shape of the dose curve; as a rule, active = well fitted curve in the direction sought with a large enough effect; inconclusive = small, poorly fitted or top-dose-only effect, or another doubt; inactive = no such curve, though single readings can be large; an effect the other way counts as inactive or inconclusive. Potency is read from the fitted curve at half-maximal effect.
SMILES,Cruzain noTriton,NS1 inh,Cruzain Triton
Cc1ccc(S(=O)(=O)/N=C2/C=C(Sc3ncn[nH]3)C(=O)c3ccccc32)cc1,?,-31%,-7%
CCOc1ccccc1C(=O)Nc1cccc(-c2nc3ccccc3s2)c1,-7%,.,-5%
Cc1ccc(N2C(=O)[C@@H]3[C@H](C2=O)[C@H]2C=CC=NN2[C@@H]3C(=O)Nc2ccc(Cl)cc2)cc1,-1%,12%,-8%
CC/C(=N\NC(=O)c1ccc2c(c1)OCO2)c1ccccc1,.,-4%,.
Cc1ccc(S(=O)(=O)c2cc3cc(C(=O)Nc4ccc(C)cc4C)ccc3oc2=O)cc1,-2%,.,2%
O=C(Nc1ccc(Cl)cc1)[C@@H]1[C@@H]2C(=O)N(c3ccc(Cl)cc3Cl)C(=O)[C@@H]2[C@H]2C=CC=NN21,16µM*,22%,-5%
O=C(NCCC1=CCCCC1)C1CCN(S(=O)(=O)c2cccc3nsnc23)CC1,25µM*,4%,-1%
COC(=O)NC(c1ccccc1)c1c[nH]c2ccccc12 (stereo not drawn),-7%,.,2%
N#Cc1c[nH]n2c(NC3CCCC3)c(-c3cccc(Br)c3)nc12,?,.,-7%
CCOc1ccc(NC(=O)Cn2c(=O)c(CNc3ccc(CC)cc3)cc3cc4c(cc32)OCO4)cc1,-4%,.,-3%
Cc1ccc2nc(NC(=O)c3cccc(-c4cc5ccccc5oc4=O)c3)sc2c1,10µM*,8%,-3%
Cc1cc(C)cc(NC(=O)Nc2c[nH]c(=O)[nH]c2=O)c1,-13%,.,-1%
Cc1ccc(S(=O)(=O)CCC(=O)OCC(=O)c2c[nH]c3ccccc23)cc1,20µM*,-7%,-30%
COc1ccc2sc(N(Cc3cccnc3)C(=O)C3CCCCC3)nc2c1,27%,.,-8%
CCC(=O)Nc1nc(-c2ccc3c(c2)OCCO3)cs1,-4%,-9%,-2%
Cc1cc(S(=O)(=O)NCc2ccccc2)ccc1OCC(=O)Nc1cccc([N+](=O)[O-])c1,25µM*,9%,-5%
Cc1ccc(C)c(N2CCN(C(=O)c3ccc4nc(-c5ccco5)c(-c5ccco5)nc4c3)CC2)c1,0%,?,-3%
Nc1nc(NCCc2ccccc2)nc(NCc2ccccc2)c1[N+](=O)[O-],.,7%,.
COc1c2ccoc2nc2c(OC)c(O[C@@H]3O[C@H](C)[C@@H](O)[C@@H](O)[C@H]3O)ccc12,-2%,.,-1%
Cn1c(=O)c(=O)n(C)c2cc(S(=O)(=O)N3CCN(c4ccccc4)CC3)ccc21,-3%,.,-2%
O=C(Nc1cccc(Cl)c1N1CCCC1)c1cccc(-c2cc3ccccc3oc2=O)c1,10µM*,11%,0%
N#CCCn1c(=O)cnc2cnc(Oc3cccc(Cl)c3)nc21,2%,.,-3%
O=C(Nc1cccc(C(F)(F)F)c1)c1ccc2c(c1)nnn2C1CCCC1,1%,.,-6%
COc1ccc(CSc2nncn2C)cc1F,.,3%,.
Oc1ccc(Br)cc1-c1cc(-c2ccccc2Cl)[nH]n1,.,-1%,.
SMILES,Cruzain noTriton,NS1 inh,Cruzain Triton
Cc1ccc(C)c(NC(=O)C2CCCN(c3nc4ccccc4s3)C2)c1 (stereo not drawn),-8%,.,-2%
Cc1sc2c(c1C)CN(C(C)(C)C)CN2C(=O)c1ccccc1,25µM*,-10%,-1%
COc1cccc(-c2csc(N3CCN(C(=S)Nc4ccccc4)CC3)n2)c1,?,22%,4%
Cc1ccc(/C=C2/NC(=O)N(Cc3ccccc3)C2=O)s1,-24%,4µM*,3%
Cc1cc(C)cc(-n2c(SCC(=O)NCc3ccc4c(c3)OCO4)nc3ccccc3c2=O)c1,?,4%,-2%
COc1ccc(S(=O)(=O)N2CCCCCC2)cc1C(=O)N(C)CC(=O)Nc1cc(C)ccc1C,.,13%,.
Cc1cc(Br)cc2c1N(Cc1ccccc1OC(C)C)C(=O)C2=O,-25%,.,-5%
COc1ccccc1C(=O)NCCc1nc2ccccc2[nH]1,5µM*,?,16µM*
O=C(NNc1ccccc1[N+](=O)[O-])Nc1ccc(Cl)c(Cl)c1,5%,-47%,-9%
O=c1c(O)c(-c2ccc(O)cc2)oc2ccc(O)cc12,2%,.,2%
CCNc1oc(-c2ccc(OC)cc2)nc1S(=O)(=O)c1ccc(Br)cc1,-1%,1%,-3%
O=[N+]([O-])c1ccc(N/N=C/c2ccc[nH]2)cc1,25µM*,?,-24%
COC(=O)C(NC(C)=O)(Nc1nc2ccc(S(C)(=O)=O)cc2s1)C(F)(F)F (stereo not drawn),-6%,1%,3%
COC(=O)CN(C#N)c1nc(SC)nc(N(C)C)n1,13µM*,-6%,16µM*
O=C(Nc1nnc2n1CCS2)c1ccccc1C(F)(F)F,-3%,.,0%
O=C(COc1ccccc1[N+](=O)[O-])Nc1ccc(NC(=O)c2cc3ccccc3o2)cc1,.,-1%,.
CN1CCc2cc3c(cc2C(=O)Cc2ccc4c(c2C1)OCO4)OCO3,0%,.,1%
COC(=O)C1=C(C)[C@@H](O)[C@@H](C)[C@](C)(c2cc(OC)c(C)c(OC)c2COc2ccccc2)O1,14%,.,2%
Cc1ccc(-c2cc(-c3ccccc3)c(C#N)c(SCC(O)CS(=O)(=O)Cc3ccccc3)n2)cc1 (stereo not drawn),10µM*,.,-3%
Nc1cc(C(=O)OCC(=O)NCc2ccc(F)cc2)ccc1Cl,0%,?,4%
COc1ccccc1/C=C(/CC(=O)NCc1ccc(F)cc1)c1nc2ccccc2s1,16µM*,19%,-7%
Nc1ccc(-c2nc3ccc(-c4nc5ccc(N)cc5[nH]4)cc3[nH]2)cc1,25µM*,-18%,14µM*
O=S(=O)(c1cccc2ccccc12)N1CCN(c2ccc(Cl)c(Cl)c2)CC1,20µM*,.,-1%
Clc1ccc(N=c2ssnc2Cl)nc1,.,0%,.
COc1cccc(Nc2ncc3nc(CCc4ccccc4)c(=O)n(Cc4cccs4)c3n2)c1,4µM*,.,3%
SMILES,Cruzain noTriton,NS1 inh,Cruzain Triton
CCOC(=O)C1=C(C)N=c2s/c(=C\c3ccc(OCC(=O)O)c(OC)c3)c(=O)n2C1c1ccc(OC)cc1 (stereo not drawn),.,8%,.
Cc1cc2cc(C(c3nnnn3CC3CCCO3)N3CCCc4ccccc43)c(=O)[nH]c2cc1C (stereo not drawn),28%,5µM*,-8%
COc1ccc(-c2nc3cnc(Nc4ccccc4)nc3n(Cc3cccs3)c2=O)cc1,-1%,.,0%
COC(=O)NC(/C=C/c1ccccc1)C(C(C)=O)C(=O)OC (stereo not drawn),-2%,.,3%
CCOC(=O)C(Cc1ccc(O)cc1)NC(=O)CNC(=O)C(CC(C)C)NC(=O)OC(C)(C)C (stereo not drawn),10µM*,-2%,13µM*
Cc1oc(-c2ccc(Cl)cc2)nc1CN1CCCC(C(=O)NCc2ccccc2)C1 (stereo not drawn),7%,.,1%
CCN1CCN(C(=S)Nc2ccc(Cl)cc2Cl)CC1,-1%,3%,0%
O=S(=O)(c1ccc(Cl)cc1)c1nc(-c2cccc(Br)c2)oc1NCc1ccccc1,13µM*,.,-11%
Cc1cc(C)c2c(CC(=O)N3CCN(c4cccc(Cl)c4)CC3)coc2c1,-1%,.,-9%
O=C1OC(c2ccco2)=N/C1=C\c1ccc(-c2cccc(C(F)(F)F)c2)o1,13µM*,19%,-11%

# Compound activity (PubChem)
